A short description of experiment [1]: NCI Yeast Anticancer Drug Screen. Data for the rad50 strain (AID 155).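 Note: 0% = growth of vehicle-only cultures of the same strain.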 Particulars: S. cerevisiae rad50 strain growth inhibition, stronger effect = higher value. An outline of the steps:
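Genetically altered yeast (DNA repair pathway); compound treatment; growth inhibition vs vehicle ctrl.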

Experiment [2] is described as follows: NCI Yeast Anticancer Drug Screen. Data for the mec2-1 strain (AID 157). Particulars: S. cerevisiae mec2-1 strain, stronger effect = higher value. An outline of the steps:
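Vehicle-treated cultures served as reference for growth inhibition of compound-exposed mec2-1 yeast.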

Experiment [3] can be described thus: NCI Yeast Anticancer Drug Screen. Data for the sgs1 mgt1 strain (AID 161).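 Note: 0% = growth of cultures given vehicle only.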 Particulars: S. cerevisiae sgs1 mgt1 strain, stronger effect = higher value. The method in brief: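 Mutant yeast exposed to compound; growth scored against vehicle-only wells.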
Experiment [4] can be described thus: NCI Yeast Anticancer Drug Screen. Data for the cln2 rad14 strain (AID 165).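 Note: 0% = growth equal to vehicle treated cultures.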 Particulars: S. cerevisiae cln2 rad14 strain, stronger effect = higher value. An outline of the steps:
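Each compound was tested on cln2 rad14 yeast. Inhibition of growth was calculated against vehicle-exposed controls.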

Experiment [5] can be described thus: NCI Yeast Anticancer Drug Screen. Data for the bub3 strain (AID 167). The note with it: S. cerevisiae bub3 mutant strain, stronger effect = higher value. The method in brief: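 Yeast carrying a defined mutation is treated with each compound, and growth is compared with that of vehicle-exposed cells to give inhibition.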
Experiment [6] can be described thus: NCI Yeast Anticancer Drug Screen. Data for the mlh1 rad18 strain (AID 175). Particulars: S. cerevisiae mlh1 rad18 strain growth inhibition, stronger effect = higher value. An outline of the steps: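 Vehicle-treated cultures served as the reference for growth inhibition in a yeast strain carrying DNA damage repair alterations exposed to each compound.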
The mark [7] stands for this setting: at 5.0 µM (retest, dose inferred, filed as 0.5).
The mark [8] stands for this setting: at 50.0 µM (retest, dose inferred, filed as 5.0).

Several values for one entry are separate records, joined by “and”; a condition that tells them apart may be missing. Equal entries are not always repeated. This is part of a sample that, as a whole, favours compounds with a hit. Of some 79,000 tested, about 15% had one in any assay. The source holds several records for some structures; these can differ, active in one and inactive in another. Activity calls are given as the source filed them. Cut-off read from the data, not from the text of the source: active = growth inhibition above about 70%; inactive = the rest.

Consider `O=C1C(=Cc2ccc(O)cc2)N=C(c2ccccc2)N1n1c(-c2ccccc2)nc2ccccc2c1=O`, for which the growth inhibition in experiment [1] (setting [7]) is 2% (inactive); in experiment [1] (setting [8]), 39% (inactive); in experiment [1] (at 50.0 µM), 71% (active); in experiment [2] (setting [7]), -2% (inactive); in experiment [2] (setting [8]), 23% (inactive); in experiment [2] (at 50.0 µM) it was 38.9% (inactive). In addition, the growth inhibition in experiment [3] (setting [7]) is 9% (inactive); in experiment [3] (setting [8]), 29% (inactive); in experiment [3] (at 50.0 µM), 73.2% (active); in experiment [4] (setting [7]) it was 18% (inactive); in experiment [4] (setting [8]) it was 40% (inactive); in experiment [4] (at 50.0 µM), 44.9% (inactive). Moreover, the growth inhibition in experiment [5] (setting [7]) was 12% (inactive); in experiment [5] (setting [8]), 57% (inactive); in experiment [5] (at 50.0 µM), 89.4% (active); in experiment [6] (setting [7]), 12% (inactive); in experiment [6] (setting [8]) it was 64% (inactive); in experiment [6] (at 50.0 µM) it was 91.8% (active).

As to `NC(CCCCNC(=O)c1ccccc1)C(=O)O` (stereo unspecified), the growth inhibition in experiment [1] (setting [7]) was -1% (inactive); in experiment [1] (setting [8]), 4% (inactive); in experiment [1] (at 50.0 µM), 17.2% (inactive) and -18.6% (inactive); in experiment [2] (setting [7]), 3% (inactive); in experiment [2] (setting [8]), 2% (inactive); in experiment [2] (at 50.0 µM), 5.85% (inactive) and -22.1% (inactive). Besides, the growth inhibition in experiment [3] (setting [7]) was 0% (inactive); in experiment [3] (setting [8]), -3% (inactive); in experiment [3] (at 50.0 µM) it was 0.1% (inactive) and -35.4% (inactive); in experiment [4] (setting [7]) it was 3% (inactive); in experiment [4] (setting [8]), 4% (inactive); in experiment [4] (at 50.0 µM) it was 91.9% (active) and -28.2% (inactive). In addition, the growth inhibition in experiment [5] (setting [7]) is 17% (inactive); in experiment [5] (setting [8]), -2% (inactive); in experiment [5] (at 50.0 µM), -5% (inactive) and -23.4% (inactive); in experiment [6] (setting [7]), -3% (inactive); in experiment [6] (setting [8]) it was -3% (inactive); in experiment [6] (at 50.0 µM), -1.1% (inactive) and -21.9% (inactive).

On to `CC(=O)/C(=C\c1ccc(Cl)c(Cl)c1)C(=O)CCN(C)C`, for which the growth inhibition in experiment [1] (setting [7]) was 13% (inactive) and 6% (inactive); in experiment [1] (setting [8]) it was 42% (inactive) and 30% (inactive); in experiment [1] (at 50.0 µM) it was 49.2% (inactive) and 56% (inactive); in experiment [2] (setting [7]), 13% (inactive) and -8% (inactive); in experiment [2] (setting [8]), 43% (inactive) and 26% (inactive); in experiment [2] (at 50.0 µM), 78.2% (active) and 42.8% (inactive). Also, the growth inhibition in experiment [3] (setting [7]) is 22% (inactive) and 9% (inactive); in experiment [3] (setting [8]) it was 45% (inactive) and 50% (inactive); in experiment [3] (at 50.0 µM), 58.6% (inactive) and 63.7% (inactive); in experiment [4] (setting [7]) it was 19% (inactive) and 16% (inactive); in experiment [4] (setting [8]) it was 17% (inactive) and 21% (inactive); in experiment [4] (at 50.0 µM) it was 18.8% (inactive) and 41.1% (inactive). The growth inhibition in experiment [5] (setting [7]) was 5% (inactive) and 18% (inactive); in experiment [5] (setting [8]), 41% (inactive) and 42% (inactive); in experiment [5] (at 50.0 µM) it was 58% (inactive) and 58.1% (inactive); in experiment [6] (setting [7]) it was 20% (inactive) and 8% (inactive); in experiment [6] (setting [8]), 50% (inactive) and 49% (inactive); in experiment [6] (at 50.0 µM), 74.2% (active) and 72.2% (active).

For `COc1ccc(/C=C2\C=Nc3ccccc32)cc1`, the growth inhibition in experiment [1] (setting [7]) was 12% (inactive); in experiment [1] (setting [8]), -10% (inactive); in experiment [1] (at 50.0 µM) it was 12.7% (inactive); in experiment [2] (setting [7]), -3% (inactive); in experiment [2] (setting [8]) it was 10% (inactive); in experiment [2] (at 50.0 µM), -5.7% (inactive). For the same molecule, the growth inhibition in experiment [3] (setting [7]) is 0% (inactive); in experiment [3] (setting [8]), -3% (inactive); in experiment [3] (at 50.0 µM), 17.9% (inactive); in experiment [4] (setting [7]), 28% (inactive); in experiment [4] (setting [8]) it was 25% (inactive); in experiment [4] (at 50.0 µM), 10.4% (inactive). The growth inhibition in experiment [5] (setting [7]) was 18% (inactive); in experiment [5] (setting [8]) it was 30% (inactive); in experiment [5] (at 50.0 µM), 33.7% (inactive); in experiment [6] (setting [7]), 12% (inactive); in experiment [6] (setting [8]), 11% (inactive); in experiment [6] (at 50.0 µM), 4.55% (inactive).

In the case of `COc1cccc(OCCC#N)c1`, the growth inhibition is 2% (inactive) in experiment [1] (setting [7]); 27% (inactive) in experiment [1] (setting [8]); -6.7% (inactive) and 72.8% (active) in experiment [1] (at 50.0 µM); -1% (inactive) in experiment [2] (setting [7]); 0% (inactive) in experiment [2] (setting [8]); 4.05% (inactive) and 4.85% (inactive) in experiment [2] (at 50.0 µM). Further, the growth inhibition in experiment [3] (setting [7]) is -1% (inactive); in experiment [3] (setting [8]) it was 12% (inactive); in experiment [3] (at 50.0 µM) it was -5.2% (inactive) and 31.4% (inactive); in experiment [4] (setting [7]), -7% (inactive); in experiment [4] (setting [8]) it was -1% (inactive); in experiment [4] (at 50.0 µM), -34.8% (inactive) and 20.4% (inactive). Also, the growth inhibition in experiment [5] (setting [7]) was -6% (inactive); in experiment [5] (setting [8]), -5% (inactive); in experiment [5] (at 50.0 µM), -8.35% (inactive) and -22.1% (inactive); in experiment [6] (setting [7]) it was 4% (inactive); in experiment [6] (setting [8]), 19% (inactive); in experiment [6] (at 50.0 µM) it was -1.9% (inactive) and 44.9% (inactive).

With `O=S(=O)(CC(Cl)c1ccccc1)c1nc2ccccc2s1` (stereo unspecified), the growth inhibition is -7% (inactive) in experiment [1] (setting [7]); -7% (inactive) in experiment [1] (setting [8]); 69.5% (inactive) in experiment [1] (at 50.0 µM); 2% (inactive) in experiment [2] (setting [7]); 2% (inactive) in experiment [2] (setting [8]); 79.1% (active) in experiment [2] (at 50.0 µM). Also, the growth inhibition was 9% (inactive) in experiment [3] (setting [7]); 9% (inactive) in experiment [3] (setting [8]); 72.7% (active) in experiment [3] (at 50.0 µM); -14% (inactive) in experiment [4] (setting [7]); -14% (inactive) in experiment [4] (setting [8]); 43.2% (inactive) in experiment [4] (at 50.0 µM). Also, the growth inhibition in experiment [5] (setting [7]) was -30% (inactive); in experiment [5] (setting [8]), -30% (inactive); in experiment [5] (at 50.0 µM) it was 71.4% (active); in experiment [6] (setting [7]) it was -13% (inactive); in experiment [6] (setting [8]), -13% (inactive); in experiment [6] (at 50.0 µM), 47% (inactive).

For the molecule `Clc1ccc(CNNCc2ccc(Cl)cc2)cc1`, the growth inhibition is -12% (inactive) in experiment [1] (setting [7]); 85% (active) in experiment [1] (setting [8]); 7.2% (inactive) and 78.7% (active) in experiment [1] (at 50.0 µM); 0% (inactive) in experiment [2] (setting [7]); 96% (active) in experiment [2] (setting [8]); -3.05% (inactive) and -2.3% (inactive) in experiment [2] (at 50.0 µM). Also, the growth inhibition in experiment [3] (setting [7]) was -2% (inactive); in experiment [3] (setting [8]), 98% (active); in experiment [3] (at 50.0 µM) it was -3% (inactive) and 58.5% (inactive); in experiment [4] (setting [7]), -1% (inactive); in experiment [4] (setting [8]), 72% (active); in experiment [4] (at 50.0 µM) it was -10.4% (inactive) and 16.6% (inactive). Also, the growth inhibition was 46% (inactive) in experiment [5] (setting [7]); 96% (active) in experiment [5] (setting [8]); -9.95% (inactive) and 72.6% (active) in experiment [5] (at 50.0 µM); -2% (inactive) in experiment [6] (setting [7]); 94% (active) in experiment [6] (setting [8]); 11.7% (inactive) and 67.8% (inactive) in experiment [6] (at 50.0 µM).
